In the library only some 19% were active in any assay of this set; here they are far more common.
IL1B secr inh: inflammasome signaling inhibition, IL-1 beta readout | activity change, % at 57.5 µM | THP-1 LPS/ATP IL-1B secretion, AlphaLISA, 16 h; stronger effect = lower value | 360,000 tested, 4.7% active; in the data active = activity change below about -50%; inconclusive = mostly about -30% to -49%; note: % is set by controls: 0 for no effect and ±100 for the full control effect
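Secreted IL-1B measured by AlphaLISA bead assay after 16 h compound exposure of THP-1 cells; compounds (final up to 57.5 uM) added 1 h before LPS (250 ng/mL) and ATP (1.25 mM) stimulation; lower signal means less secretion.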
TGFb inhibitor: TGF-b pathway inhibition | HepG2 CAGA-GFP TGF-b/SMAD3 reporter, GFP fluorescence, 18 h; TGF-beta stimulated, 500 pg/mL final | Potency, µM (highest dose often 46.1 µM), for inactives: at the highest dose activity, negative = inhibition, actives largely listed as inhibitors | 410,000 tested, 1.2% active | AID 588855; note: potency is the fitted concentration of half-maximal effect; % is set by controls: 0 for no effect and ±100 for the full control effect; nearly all actives have a fitted effect of over 65% in size
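Inhibition was scored as loss of TGF-beta-induced (500 pg/mL final, 18 hours, 37 degrees C) GFP in HEPG2 cells carrying a CAGA-GFP reporter, in DMEM with 1% FBS. Well GFP was summed per cell; Activity was normalised to unstimulated and stimulated DMSO wells, then concentration-response fitting.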
DT40 TDP1 no CPT: qHTS for Inhibitors of human tyrosyl-DNA phosphodiesterase 1 (TDP1): qHTS in cells in absence of CPT | AID 686978, 2013 | Potency, µM (titrated, usually from 46.2 µM), for inactives: at the highest dose activity change, negative = growth inhibition, most hits filed as inhibitors | 420,000 tested, 15% active | DT40 Tdp1-/- hTDP1 cells, no CPT, ATP luminescence, 48 h; note: potency is the fitted concentration of half-maximal effect; % is set by controls: 0 for no effect and ±100 for the full control effect; nearly all actives have a fitted effect of over 55% in size
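Luminescent ATP content (CellTiter-Glo) served as the growth readout. Knockout chicken DT40 cells expressing human TDP1 were exposed to compounds without camptothecin for a minimum 48 hr at 37 °C.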
TDP1 block: TDP1 (human) enzyme inhibition. Q9NUW8. recombinant TDP1, AlphaScreen DNA substrate cleavage. Potency, µM (titrated, usually from 130 µM), for the others: at the top dose activity change, negative = inhibition, hits mostly inhibitors. 350,000 tested, 0.28% active; note: potency is the fitted concentration of half-maximal effect; % is set by controls: 0 for no effect and ±100 for the full control effect; nearly all actives have a fitted effect of over 40% in size
Target sequence (Q9NUW8 whole entry, looked up): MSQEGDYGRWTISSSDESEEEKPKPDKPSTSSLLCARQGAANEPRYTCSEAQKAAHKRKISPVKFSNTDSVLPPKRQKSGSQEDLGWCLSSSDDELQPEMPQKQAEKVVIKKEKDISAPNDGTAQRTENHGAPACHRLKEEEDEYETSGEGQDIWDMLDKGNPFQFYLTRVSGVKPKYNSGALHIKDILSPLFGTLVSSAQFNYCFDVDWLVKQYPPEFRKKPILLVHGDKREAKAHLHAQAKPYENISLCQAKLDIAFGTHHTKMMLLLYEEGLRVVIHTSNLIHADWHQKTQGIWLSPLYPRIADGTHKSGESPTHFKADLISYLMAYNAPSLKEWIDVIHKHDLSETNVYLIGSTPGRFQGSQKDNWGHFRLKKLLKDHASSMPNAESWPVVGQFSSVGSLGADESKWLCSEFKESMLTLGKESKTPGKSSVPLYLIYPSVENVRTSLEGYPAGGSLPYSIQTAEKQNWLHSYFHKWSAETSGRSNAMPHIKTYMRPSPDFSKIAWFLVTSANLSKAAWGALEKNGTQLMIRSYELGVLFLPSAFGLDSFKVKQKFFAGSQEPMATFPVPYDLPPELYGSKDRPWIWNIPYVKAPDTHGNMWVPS
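Tdp1 1 nM final; 15 min RT w/ cpd; substrate 15 nM, 5 min; beads 10 ug/ml, 10 min; AlphaScreen read. Neg ctrl: no enzyme.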
TDP1 cell CPT: DT40-hTDP1 cell growth loss with CPT | AID 686979 | Potency, µM (top dose mostly 46.2 µM), without a hit: at the highest dose activity change, negative = growth inhibition, most hits filed as inhibitors | chicken DT40 Tdp1-/-;hTDP1 cells + 20 nM CPT, ATP luminescence, 48 h | 420,000 tested, 12% active; note: potency is the fitted concentration of half-maximal effect; % is set by controls: 0 for no effect and ±100 for the full control effect; nearly all actives have a fitted effect of over 55% in size
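Chicken DT40 Tdp1-/- cells stably complemented with human TDP1 were seeded at 400 cells/well in medium containing 20 nM camptothecin, exposed to pin-transferred compounds, and grown at 37 °C for at least 48 hr. Viability was read as ATP luminescence.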
HepG2 tox: counter-screen for TGF-b inhibitors: cytotoxicity in HepG2 cells; 410,000 tested, 0.76% active; HepG2 CAGA-GFP viability, ATP luminescence, 18 h; Potency, µM (series often up to 46.1 µM), for inactives: top-dose activity change, negative = cytotoxicity, hits mostly cytotoxic; note: potency is the fitted concentration of half-maximal effect
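HepG2 CAGA-GFP cells (1000/well, DMEM with 1% FBS) received compound, then TGF-beta at 500 pg/mL final, and were incubated 18 hours at 37 degrees C. Viability was read by CellTiter-Glo luminescence. Media-only wells were set as complete cell-killing and DMSO as no toxicity.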
The depositor's hits bear a star; ? = inconclusive; . = no result given; ! = not active in a repeat; [ ] = another dose, or the depositor's remark. Unless noted, calls come from the whole dose curve; as a rule, active = well fitted curve in the direction sought with a large enough effect; inconclusive = small, poorly fitted or top-dose-only effect, or another doubt; inactive = no such curve, though single readings can be large; an effect the other way counts as inactive or inconclusive.

SMILES | IL1B secr inh | TGFb inhibitor | DT40 TDP1 no CPT | TDP1 block | TDP1 cell CPT | HepG2 tox
COc1ccc(C2NC(=O)NC3=C2CCc2ccccc23)cc1 (configuration not stated) | 9 | ? | ? | 2% | ? | -22%
Cc1ccc(C(NC(=O)Cc2cccs2)C(=O)Nc2ccc(C(C)C)cc2)cc1 (configuration not stated) | . | 3% | ? | 9% | 16µM* | 5%
CC(C)CNC(=O)/C=C/C=C/c1ccc2c(c1)OCO2 | -11 | 1% | ? | 0% | 0% | -15%
Cc1ccc(NC(=O)CCCN2C(=S)NC(C)(C)CC2C)cc1 (configuration not stated) | -3 | -11% | -12% | -2% | 1% | -23%
CC(=O)c1cccc(NS(=O)(=O)c2ccc(C(=O)Nc3ccccc3)cc2)c1 | -12 | ? | 12µM* | 7% | 18µM* | -37%
CCOC(=O)c1ccc(S(=O)(=O)Nc2ccccc2-c2nnn(CC)n2)cc1 | -16 | -5% | 9.2µM* | 4% | 15µM* | 1%
N#Cc1ccc(OCC(=O)Nc2cc(S(=O)(=O)N3CCOCC3)ccc2N2CCCC2)cc1 | -24 | 14% | -4% | . | 0% | -6%
Cc1cc(NC(=O)CSc2nc3c(cc2C#N)CCCC3)no1 | -1 | 9% | ? | -3% | 0% | 25%
CCOC(=O)c1sc(=N)n(-c2ccc(OC)cc2)c1C | -18 | -23% | ? | 7% | ? | -17%
COc1ccc(C(=O)C=Cc2ccc(OCc3ccccc3)c(OC)c2)cc1OC | -90* | 15% | 4.6µM* | . | 7.3µM* | -1%
COc1cc(C2CC(=O)Nc3cc(C)c(C)cc32)cc(OC)c1OC (configuration not stated) | 3 | 4% | 12µM* | 5% | 16µM* | -13%
CN(C)c1ccc(/C=C/c2ccc3ccccc3n2)cc1 | 27 | 29% | 12µM* | 5% | 18µM* | 5.6µM*!
CCC(CC)=N/N=C/c1c(O)n(CC)c2cc(C3=NNC(=O)CC3)ccc12 | -11 | 12% | 9.2µM* | 4% | ? | 16%
CN(C)C(=O)/C(=C\c1cccc(Oc2ccccc2)c1)NC(=O)c1ccccc1 | -9 | -11% | ? | 3% | 16µM* | -22%
O=C(COC(=O)/C=C/c1ccc2ccccc2n1)NNC(=O)c1ccccc1 | ? | ? | 26µM* | . | ? | -38%
Cc1cccc(-c2nnc3n2N=C(c2ccc(Br)cc2)CS3)c1 | 13 | -11% | -42% | 4% | -49% | 4%
O=C(NCCN1C(=O)S/C(=C\c2ccc(OC(F)F)cc2)C1=O)C1=COCCO1 | -1 | 0% | 7.3µM* | 0% | 8.2µM* | -14%
CCc1ccc(-c2nc3c(c(SCc4ccccc4F)n2)Cc2c(CO)cnc(C)c2O3)cc1 | . | -16% | 5% | -3% | -1% | -1%
CC(=O)O[C@H]1C[C@@]2(O)[C@@H](OC(=O)c3ccccc3)C3[C@@](C)([C@@H](O)C[C@H]4OC[C@@]34OC(C)=O)[C@@H](O)[C@H](OC(C)=O)C(=C1C)C2(C)C (some centres not stated) | 12 | 4% | 18µM* | . | 16µM* | -11%
COc1ccc(OC)c(CC(NC(C)=O)C(=O)NC2CCN(c3cc(C)nc4ncnn34)CC2)c1 (configuration not stated) | . | . | . | 3% | . | .
O=[N+]([O-])c1ccc(/C=C2\C=Cc3ccccc32)cc1 | . | 3% | ? | . | 8.9µM* | -9%
O=C(CN(CCc1c[nH]c2ccccc12)S(=O)(=O)c1ccccc1)N1CCCCCC1 | . | -8% | ? | . | ? | -12%
CC(=O)NCc1c(I)c(NC(C)=O)c(I)c(C(=O)O)c1I | . | . | -5% | -2%[56.1 µM] | -11% | .
O=C(CSc1nncn1-c1ccccc1)Nc1ccc(N2CCOCC2)cc1 | -6 | ? | 13µM* | 1% | 23µM* | -1%
COc1ccc(C(=O)C=Cc2ccc3c(c2)OCO3)cc1OC | -23 | 6% | ? | . | -21% | -23%

Assay outcomes deposited in PubChem BioAssay by National Center for Advancing Translational Sciences (NCATS).
